The full data set covers some 7,900 targets. This sample favours those with a hit. About 0.6% of all pairs of compound and target were hits. A number with no mark means an inactive call.
How the values were obtained:
Test in all cases: log2 fold change, soluble protein after heating vs DMSO (PISA); higher = thermal stabilisation; K562 cells, 10 uM, 30 min; active = over 0.2 and 3.5 SD of the protein, either way, in both replicates (recomputed)
erlotinib = compound: C#Cc1cccc(Nc2ncnc3cc(OCCOC)c(OCCOC)cc23)c1 [erlotinib]
Procedure, shortened: (§1)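 K562 cells at 2×10^6 cells/mL were treated with 10 μM compound for 30 min. Aliquots were heated for 3 min across 48°C-58°C, pooled, and extracted in PBS with 0.5% NP-40 at 4°C; soluble protein was the supernatant after 21,000xg for 90 min. Soluble protein was quantified by TMTpro 16plex LC-MS/MS with channel sums equalised, and reported as log2 fold change in thermal stability against DMSO controls, with values from duplicates.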

[1] = compound: C/C(=N\NC(=O)C1=CC(=CC=C1)S(=O)(=O)N2CCOCC2)/C3=C(C=CC(=C3)Cl)O
Procedure, shortened: as §1

[2] = compound: C1=CC(=C(C=C1Cl)C2=NC3=NC=CN=C3C(=N2)NC4=CC=NC=C4)F
Procedure, shortened: as §1

[3] = compound: C1=CC(=CC=C1C2=NC3=C(N2)C=C(C=C3)C(=O)N)OC4=CC=C(C=C4)Cl
Procedure, shortened: as §1

[4] = compound: C1=CC2=C(C=CC(=C2)/C=C\3/C(=O)NC(=NCC4=CC=CS4)S3)N=C1
Procedure, shortened: as §1

[5] = compound: C1=CC2=NC=CN=C2C=C1/C=C/3\C(=O)NC(=O)S3
Procedure, shortened: as §1

[6] = compound: C1=CC=C(C=C1)C2=NC(=C(N2)C3=CC=NC=C3)C4=CC(=C(C=C4)Cl)O
Procedure, shortened: as §1

[7] = compound: C1=CC=C2C(=C1)C3=NNC4=CC=CC(=C43)C2=O
Procedure, shortened: as §1

[8] = compound: C1CCN(C1)C(=O)NC2=CC=CC(=C2)NC3=NC=C(C(=N3)NCCC4=CN=CN4)Br
Procedure, shortened: as §1

[9] = compound: C1CN(CCC1(CC2=CC=C(C=C2)Cl)N)C3=NC=NC4=C3C=CN4
Procedure, shortened: as §1

IRAK-1-4 Inhibitor I = compound: C1COCCN1CCN2C3=CC=CC=C3N=C2NC(=O)C4=CC(=CC=C4)[N+](=O)[O-] [IRAK-1-4 Inhibitor I]
Procedure, shortened: as §1

ibrutinib = compound: C=CC(=O)N1CCC[C@@H](n2nc(-c3ccc(Oc4ccccc4)cc3)c3c(N)ncnc32)C1 [ibrutinib]
Procedure, shortened: as §1

[10] = compound: CC(=O)c1cnc2ccc(-c3cc(Cl)c(O)c(Cl)c3)nc2c1N[C@H]1CC[C@H](CN(C)C)CC1
Procedure, shortened: as §1

ralimetinib = compound: CC(C)(C)Cn1c(N)nc2ccc(-c3[nH]c(C(C)(C)C)nc3-c3ccc(F)cc3)nc21 [ralimetinib]
Procedure, shortened: as §1

[11] = compound: CC(C)(O)CC(=O)NCCn1ccc2ncnc(Nc3ccc(Oc4cccc(C(F)(F)F)c4)c(Cl)c3)c21
Procedure, shortened: as §1

[12] = compound: CC(C)C1=C2N=C(C=C(N2N=C1)NCC3=CC=CC=C3)NCCCCCCN
Procedure, shortened: as §1

[13] = compound: CC(C)C[C@@H](C=O)NC(=O)[C@H](CC(C)C)NC(=O)[C@H](CC(C)C)NC(=O)OCc1ccccc1
Procedure, shortened: as §1

pinometostat = compound: CC(C)N(C[C@H]1O[C@@H](n2cnc3c(N)ncnc32)[C@H](O)[C@@H]1O)[C@H]1C[C@@H](CCc2nc3cc(C(C)(C)C)ccc3[nH]2)C1 [pinometostat]
Procedure, shortened: as §1

[14] = compound: CC1=C(C(CC(=O)N1)C2=CC=C(C=C2)C(F)(F)F)C(=O)NC3=C(C=C4C(=C3)C=NN4)F
Procedure, shortened: as §1

[15] = compound: CC1=C(C2=C(C=C1)C(=O)C3=CC=CC=C3N2CCCN)C
Procedure, shortened: as §1

Chain of UniProt Q9NQI0 (Q9NQI0 whole entry, looked up): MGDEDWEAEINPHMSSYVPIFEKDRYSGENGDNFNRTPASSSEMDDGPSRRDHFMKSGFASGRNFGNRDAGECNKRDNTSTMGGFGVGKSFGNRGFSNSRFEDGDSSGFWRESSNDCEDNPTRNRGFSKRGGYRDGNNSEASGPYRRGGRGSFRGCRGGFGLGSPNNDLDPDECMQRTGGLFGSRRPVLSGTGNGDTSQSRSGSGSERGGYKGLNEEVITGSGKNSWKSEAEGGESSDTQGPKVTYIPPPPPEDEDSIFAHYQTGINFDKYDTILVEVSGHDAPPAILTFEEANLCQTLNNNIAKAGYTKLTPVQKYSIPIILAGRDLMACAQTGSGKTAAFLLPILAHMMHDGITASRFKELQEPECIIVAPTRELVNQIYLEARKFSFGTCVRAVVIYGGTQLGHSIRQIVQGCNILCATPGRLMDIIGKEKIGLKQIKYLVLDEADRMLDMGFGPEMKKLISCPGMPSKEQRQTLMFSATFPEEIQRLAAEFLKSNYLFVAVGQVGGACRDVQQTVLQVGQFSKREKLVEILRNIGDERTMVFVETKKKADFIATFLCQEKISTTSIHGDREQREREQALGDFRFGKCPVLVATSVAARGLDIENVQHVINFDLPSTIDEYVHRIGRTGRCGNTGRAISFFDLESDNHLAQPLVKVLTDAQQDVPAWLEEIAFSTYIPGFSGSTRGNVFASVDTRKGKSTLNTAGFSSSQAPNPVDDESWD
Chain of UniProt P17844 (P17844 whole entry, looked up): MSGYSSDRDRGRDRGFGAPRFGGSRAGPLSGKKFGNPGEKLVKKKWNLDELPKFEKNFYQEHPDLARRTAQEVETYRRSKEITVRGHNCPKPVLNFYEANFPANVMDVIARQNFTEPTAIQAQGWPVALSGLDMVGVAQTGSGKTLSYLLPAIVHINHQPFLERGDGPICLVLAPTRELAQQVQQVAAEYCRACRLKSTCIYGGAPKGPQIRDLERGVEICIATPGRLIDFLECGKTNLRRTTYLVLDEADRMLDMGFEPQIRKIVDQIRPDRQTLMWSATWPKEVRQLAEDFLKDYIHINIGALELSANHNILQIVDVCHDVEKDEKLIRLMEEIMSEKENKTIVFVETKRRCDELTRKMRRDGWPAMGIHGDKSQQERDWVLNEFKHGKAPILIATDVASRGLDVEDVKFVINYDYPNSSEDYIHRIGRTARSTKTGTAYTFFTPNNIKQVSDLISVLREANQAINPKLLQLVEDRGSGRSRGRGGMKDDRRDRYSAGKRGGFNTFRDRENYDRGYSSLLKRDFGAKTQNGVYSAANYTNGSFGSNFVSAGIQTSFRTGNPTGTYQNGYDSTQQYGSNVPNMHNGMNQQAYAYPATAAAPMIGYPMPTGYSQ
Chain of UniProt Q9UBR2 (Q9UBR2 whole entry, looked up): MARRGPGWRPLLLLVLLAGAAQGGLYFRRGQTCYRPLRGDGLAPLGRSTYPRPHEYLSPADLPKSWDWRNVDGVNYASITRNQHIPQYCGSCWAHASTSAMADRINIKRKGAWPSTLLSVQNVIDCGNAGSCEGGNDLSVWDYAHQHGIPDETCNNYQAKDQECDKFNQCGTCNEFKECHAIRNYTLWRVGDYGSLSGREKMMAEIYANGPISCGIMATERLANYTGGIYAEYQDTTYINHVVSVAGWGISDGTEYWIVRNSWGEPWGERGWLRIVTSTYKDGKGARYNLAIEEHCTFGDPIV
Chain of UniProt Q9H4H8 (Q9H4H8 whole entry, looked up): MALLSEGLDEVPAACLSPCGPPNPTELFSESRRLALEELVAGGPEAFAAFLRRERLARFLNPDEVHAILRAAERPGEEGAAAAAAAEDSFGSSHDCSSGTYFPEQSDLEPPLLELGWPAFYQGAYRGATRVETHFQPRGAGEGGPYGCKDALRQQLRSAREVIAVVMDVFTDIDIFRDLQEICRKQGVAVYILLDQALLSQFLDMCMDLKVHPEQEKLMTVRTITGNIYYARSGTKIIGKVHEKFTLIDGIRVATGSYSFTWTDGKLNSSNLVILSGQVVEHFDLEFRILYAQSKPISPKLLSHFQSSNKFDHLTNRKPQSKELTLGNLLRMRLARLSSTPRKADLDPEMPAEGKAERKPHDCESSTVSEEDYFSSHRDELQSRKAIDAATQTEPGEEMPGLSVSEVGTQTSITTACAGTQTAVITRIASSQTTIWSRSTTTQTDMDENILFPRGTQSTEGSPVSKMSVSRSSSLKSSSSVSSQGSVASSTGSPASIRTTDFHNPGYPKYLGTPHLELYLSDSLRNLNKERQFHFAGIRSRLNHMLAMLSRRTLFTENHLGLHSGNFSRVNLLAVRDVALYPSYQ
Chain of UniProt Q96F86 (Q96F86 whole entry, looked up): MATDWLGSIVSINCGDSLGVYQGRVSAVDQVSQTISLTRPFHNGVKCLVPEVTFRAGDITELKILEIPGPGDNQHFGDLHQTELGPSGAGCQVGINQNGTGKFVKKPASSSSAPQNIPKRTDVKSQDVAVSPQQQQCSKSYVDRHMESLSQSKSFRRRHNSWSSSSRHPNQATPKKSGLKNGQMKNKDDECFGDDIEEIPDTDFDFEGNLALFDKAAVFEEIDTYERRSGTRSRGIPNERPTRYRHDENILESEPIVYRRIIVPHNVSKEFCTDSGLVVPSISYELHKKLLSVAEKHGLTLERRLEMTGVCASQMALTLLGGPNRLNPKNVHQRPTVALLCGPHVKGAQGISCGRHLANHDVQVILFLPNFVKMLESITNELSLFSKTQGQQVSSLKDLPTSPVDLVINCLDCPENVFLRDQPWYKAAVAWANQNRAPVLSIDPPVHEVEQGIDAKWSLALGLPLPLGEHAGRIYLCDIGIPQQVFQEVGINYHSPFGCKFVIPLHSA
Chain of UniProt P07711 (P07711 whole entry, looked up): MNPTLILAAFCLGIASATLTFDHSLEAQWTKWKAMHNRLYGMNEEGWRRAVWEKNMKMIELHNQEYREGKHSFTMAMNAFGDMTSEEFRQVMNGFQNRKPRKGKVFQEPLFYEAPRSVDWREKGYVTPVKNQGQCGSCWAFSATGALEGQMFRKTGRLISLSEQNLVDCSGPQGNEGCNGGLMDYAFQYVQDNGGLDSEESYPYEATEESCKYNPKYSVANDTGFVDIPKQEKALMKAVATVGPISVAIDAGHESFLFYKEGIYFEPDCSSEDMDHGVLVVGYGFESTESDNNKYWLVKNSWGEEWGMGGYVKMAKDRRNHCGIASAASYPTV
Chain of UniProt Q99848 (Q99848 whole entry, looked up): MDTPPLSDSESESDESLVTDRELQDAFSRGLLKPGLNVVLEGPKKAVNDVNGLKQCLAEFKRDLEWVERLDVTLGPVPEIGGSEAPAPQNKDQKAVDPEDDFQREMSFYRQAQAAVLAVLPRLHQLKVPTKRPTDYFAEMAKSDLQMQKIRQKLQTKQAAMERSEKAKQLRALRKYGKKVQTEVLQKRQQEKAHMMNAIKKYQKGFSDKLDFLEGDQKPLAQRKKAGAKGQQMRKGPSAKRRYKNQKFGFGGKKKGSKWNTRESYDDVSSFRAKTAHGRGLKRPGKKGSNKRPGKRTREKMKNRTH
Chain of UniProt Q5W0V3 (Q5W0V3 whole entry, looked up): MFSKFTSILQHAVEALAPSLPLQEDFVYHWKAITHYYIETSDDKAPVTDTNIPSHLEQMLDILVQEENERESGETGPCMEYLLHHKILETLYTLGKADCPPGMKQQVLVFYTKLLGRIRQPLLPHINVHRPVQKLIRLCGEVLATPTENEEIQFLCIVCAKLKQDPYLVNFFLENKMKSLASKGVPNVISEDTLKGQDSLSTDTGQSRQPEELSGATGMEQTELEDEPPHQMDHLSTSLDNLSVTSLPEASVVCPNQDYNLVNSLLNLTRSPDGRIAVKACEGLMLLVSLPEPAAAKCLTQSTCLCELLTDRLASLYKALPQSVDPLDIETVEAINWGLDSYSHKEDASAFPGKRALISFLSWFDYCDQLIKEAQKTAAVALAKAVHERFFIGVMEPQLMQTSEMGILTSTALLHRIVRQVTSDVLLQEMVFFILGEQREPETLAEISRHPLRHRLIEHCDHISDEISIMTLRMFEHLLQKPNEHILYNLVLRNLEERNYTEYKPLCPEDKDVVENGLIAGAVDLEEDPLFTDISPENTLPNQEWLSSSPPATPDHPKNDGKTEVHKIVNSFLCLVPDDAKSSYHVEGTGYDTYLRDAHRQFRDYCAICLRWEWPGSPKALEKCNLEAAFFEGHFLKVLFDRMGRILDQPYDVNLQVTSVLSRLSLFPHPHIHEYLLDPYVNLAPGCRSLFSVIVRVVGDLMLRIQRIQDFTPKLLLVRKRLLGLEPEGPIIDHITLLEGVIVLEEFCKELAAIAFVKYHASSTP
Chain of UniProt Q5QP82 (Q5QP82 whole entry, looked up): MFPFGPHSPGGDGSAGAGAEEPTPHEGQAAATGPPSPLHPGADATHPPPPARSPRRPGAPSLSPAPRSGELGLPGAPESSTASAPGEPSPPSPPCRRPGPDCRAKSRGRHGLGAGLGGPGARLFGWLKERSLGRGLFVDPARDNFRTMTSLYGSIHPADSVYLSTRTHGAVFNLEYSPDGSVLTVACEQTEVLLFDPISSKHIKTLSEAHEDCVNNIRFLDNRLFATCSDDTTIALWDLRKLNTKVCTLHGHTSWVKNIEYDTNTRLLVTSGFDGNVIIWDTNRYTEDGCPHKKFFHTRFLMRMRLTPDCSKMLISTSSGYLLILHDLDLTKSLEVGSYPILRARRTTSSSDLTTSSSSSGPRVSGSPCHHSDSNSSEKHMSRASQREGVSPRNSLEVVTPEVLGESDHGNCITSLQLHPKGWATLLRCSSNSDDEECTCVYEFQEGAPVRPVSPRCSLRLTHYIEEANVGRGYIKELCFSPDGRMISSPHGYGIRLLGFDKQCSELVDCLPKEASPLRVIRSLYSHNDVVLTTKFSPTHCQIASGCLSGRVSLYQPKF

Target | log2 fold change (erlotinib) | log2 fold change [1] | log2 fold change [2] | log2 fold change [3] | log2 fold change [4] | log2 fold change [5] | log2 fold change [6] | log2 fold change [7] | log2 fold change [8] | log2 fold change [9] | log2 fold change (IRAK-1-4 Inhibitor I) | log2 fold change (ibrutinib) | log2 fold change [10] | log2 fold change (ralimetinib) | log2 fold change [11] | log2 fold change [12] | log2 fold change [13] | log2 fold change (pinometostat) | log2 fold change [14] | log2 fold change [15]
FADS3 (UniProt Q9Y5Q0) | 0.03 | -0.005 | 0.104 | 0.017 | 0.064 | 0.058 | 0.04 | 0.001 | -0.055 | 0.05 | 0.029 | 0.018 | -0.031 | -0.064 | -0.121 | -0.011 | 0.102 | 0.038 | -0.033 | 0.054
DNAJC7 (UniProt Q99615) | 0.02 | 0.065 | 0.061 | -0.002 | 0.014 | 0.024 | 0.013 | 0.023 | 0.005 | -0.043 | -0.041 | -0.012 | -0.007 | -0.014 | -0.022 | -0.117 | 0.023 | -0.034 | -0.003 | 0.04
CTSZ (UniProt Q9UBR2) | 0.053 | -0.025 | 0.027 | -0.047 | -0.013 | 0.023 | -0.017 | 0.073 | 0.057 | 0.09 | 0.008 | -0.02 | 0.053 | -0.062 | 0 | -0.395 (active) | 0.082 | -0.076 | 0.015 | -0.036
FAF2 (UniProt Q96CS3) | 0.009 | 0.078 | -0.003 | 0.02 | 0.049 | 0.03 | 0.15 | 0.009 | 0.035 | 0.004 | 0 | -0.026 | -0.034 | 0.103 | -0.029 | -0.044 | 0.03 | 0.053 | 0.008 | 0.044
DDX4 (UniProt Q9NQI0) | 0.576 | -0.071 | -0.23 | -0.056 | 0.006 | 0 | -0.305 | 0.006 | 0.053 | -0.273 | -0.033 | -0.046 | -0.035 | -0.063 | 0.203 | 0.02 | 0.239 | 0.24 | 0.03 | 0.033
EXTL2 (UniProt Q9UBQ6) | 0.051 | 0.018 | -0.129 | 0.04 | 0.016 | 0.037 | -0.031 | 0.062 | -0.092 | -0.119 | -0.018 | 0.019 | -0.073 | -0.061 | 0.062 | 0.01 | 0.041 | 0 | 0.021 | 0.12
DCAF10 (UniProt Q5QP82) | 0.01 | 0.014 | 0.021 | 0.029 | -0.038 | 0.064 | -0.077 | -0.013 | 0.029 | 0.006 | 0 | 0 | -0.006 | -0.082 | -0.041 | 0.02 | 0.026 | -0.016 | 0.061 | 0.01
CUX1 isoform 2 (UniProt Q13948) | -0.025 | 0.017 | 0.012 | 0.036 | 0.014 | -0.031 | -0.043 | 0.009 | -0.009 | -0.031 | 0.042 | 0.017 | -0.032 | 0.036 | -0.101 | 0.045 | 0.042 | 0.055 | 0.013 | 0.049
EDC3 (UniProt Q96F86) | -0.023 | 0.156 | 0.009 | 0.043 | -0.007 | -0.227 | -0.024 | -0.057 | -0.195 | -0.376 (active) | -0.029 | -0.082 | -0.643 (active) | 0.013 | -0.117 | -0.223 | 0.019 | 0.011 | 0.039 | -0.049
FAM160B1 (UniProt Q5W0V3) | 0.034 | 0.085 | 0.012 | -0.007 | 0.019 | 0.037 | -0.005 | 0 | -0.035 | -0.021 | 0.019 | 0.012 | 0.03 | 0.005 | -0.05 | -0.285 (active) | 0.019 | -0.019 | -0.036 | -0.051
EBNA1BP2 (UniProt Q99848) | -0.041 | -0.149 | -0.466 | 0.034 | 0.042 | 0.052 | -0.047 | -0.134 | 0.048 | -0.414 | -0.143 | -0.013 | 0.013 | 0.27 | 0.124 | 0.213 | -0.026 | 0.439 | 0.006 | -1.4 (active)
FAM83D (UniProt Q9H4H8) | 0.035 | 0.027 | -0.124 | -0.015 | -0.016 | 0.02 | 0.086 | 0.059 | -0.071 | -0.062 | 0 | -0.094 | 0.022 | 0.145 | -0.035 | -0.232 | -0.062 | 0.041 | -0.049 | 0.1
DDX5 (UniProt P17844) | 0.13 | 0.101 | 0.072 | 0 | -0.003 | -0.046 | 0.059 | -0.032 | -0.061 | -0.127 | -0.114 | 0.002 | -0.358 (active) | -0.024 | -0.189 | -0.12 | 0.069 | 0.017 | -0.067 | 0.072
DTWD1 (UniProt Q8N5C7) | 0.072 | 0.007 | 0.002 | -0.122 | 0.018 | 0.017 | -0.039 | 0.023 | 0.016 | 0.044 | 0.043 | 0.014 | 0.076 | 0 | -0.022 | 0.161 | -0.021 | -0.026 | -0.109 | 0.136
CTSH (UniProt P09668) | 0.015 | -0.054 | 0.052 | 0 | -0.062 | 0.048 | 0.022 | -0.011 | 0.047 | 0.057 | 0.009 | 0.034 | 0.005 | 0.104 | 0.005 | -0.142 | -0.016 | -0.06 | 0.009 | -0.043
CTSL (UniProt P07711) | -0.005 | -0.173 | -0.036 | -0.022 | -0.203 | 0.019 | -0.002 | -0.041 | -0.023 | 0.005 | 0.068 | 0.009 | 0.099 | 0.022 | -0.014 | -0.412 (active) | 0.098 | -0.006 | -0.01 | -0.031

— the supplement of paper PMC10849652
